Methyltransferases: Primary Screen for Target Class Profiling of Small Molecule Inhibitors of Methyltransferases. purified enzyme, MTase-Glo SAH luminescence; stronger effect = lower value. calls only at 40 µM. 3.9% of 25,000 active; call rule not given here
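Each enzyme was reacted with SAM and its substrate, with compounds tested once at 40 uM; SAH formed was read by MTase-Glo luminescence.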
Of the large screens only hits and unclear results are named; the others gave an inactive call. The sample as a whole holds a higher share of hits than the screen did.

CCC(C)NC(=O)c1ccc2c(=O)n(C(C)C)c3nn(CC(=O)Nc4ccccc4F)c(=O)n3c2c1 (configuration not stated)	none
CC(C)CCn1c(=O)c2ccc(C(=O)NC(C)C)cc2n2c(=O)n(Cc3ccc(F)cc3Cl)nc12	none
Cc1ccc(N2C(=O)c3cc(-c4ccccc4)nn3CC2(C)C(=O)NCc2ccccc2)cc1Cl (configuration not stated)	none
CC(=O)Nc1ccc(C(=O)NCc2nn(Cc3ccccc3)c3ccccc23)cc1	none
COc1ccc(-c2cc3n(n2)CC(C)(C(=O)NCc2ccccc2)N(c2cccc(OC)c2)C3=O)cc1 (configuration not stated)	none
Cc1ccc(C)c(Cn2nc3n(CC(C)C)c(=O)c4ccccc4n3c2=O)c1	none
O=C(NC1CC1)c1ccc2c(=O)nc3c(-c4ccc(F)cc4)n[nH]n3c2c1	none
CC(C)CCn1c(=O)c2ccc(C(=O)NCC(C)C)cc2n2c(=O)n(CC(=O)N(C)c3ccccc3)nc12	none
CC12CC(O)C(O)C=C1c1cc(O)cc(O)c1C(=O)O2 (configuration not stated)	none
Cc1cc(C[C@@H]2COC[C@@H]2NC(=O)CCc2nc(-c3ccco3)no2)on1	none
CN1C(=O)c2cc(C(=O)NC3CCCCC3)nn2CC1(C)C(=O)NC1CCCC1 (configuration not stated)	none
O=C(O)c1ccc(S(=O)(=O)N(Cc2ccc(OC(F)(F)F)cc2)c2ncc(C(F)(F)F)cc2Cl)cc1	none
COc1ccc2cc3n(c2c1)CC(C)(C(=O)NC1CCCCC1)N(CCN1CCN(C)CC1)C3=O (configuration not stated)	none
C=C1C(=O)O[C@H]2CC(=C)[C@H]3CC[C@@](C)(O)[C@@H]3CC12 (some centres not stated)	Methyltransferases active
Cc1ccc(NC(=O)Cn2c(=O)oc3cc(S(=O)(=O)N4CC(C)CC(C)C4)ccc32)c(C)c1 (configuration not stated)	none
CCn1nnc2c(N3CCOCC3)nc(-c3ccc(NC(=O)Nc4ccc(C(=O)N5CCN(C)CC5)cc4)cc3)nc21	Methyltransferases active
Cc1ccc(NS(=O)(=O)c2ccc3c(c2)[C@H]2C=CC[C@H]2[C@@H](c2ccccc2Cl)N3)cc1C	none
COc1cc2c(Nc3ccc(Br)cc3F)ncnc2cc1OCC1CCN(C)CC1	Methyltransferases active
CCN1CCN(C(=O)c2ccc(-c3nnc4ccc(NC(=O)C5CC5)cn34)cc2)CC1	none
Cc1cc2c(cc3n2CC(C)(C(=O)NC2CCCCCC2)N(C(C)CCc2ccccc2)C3=O)o1 (configuration not stated)	none
CCCn1c(=O)c2ccc(Cl)cc2n2c(=O)n(Cc3ccc(Cl)cc3)nc12	none
CN(C)CCNC(=O)c1cc2n(n1)CC(C)(C(=O)NCc1ccc(F)cc1)N(C)C2=O (configuration not stated)	none
Cc1ccc(N2C(=O)c3cc4ccccc4n3CC2(C)C(=O)NC2CCCC2)cc1Cl (configuration not stated)	none
CCCn1c(=O)c2ccc(C(=O)NC(C)C)cc2n2c(SCC(=O)NC(C)C)nnc12	none
COc1ccc2cc3n(c2c1)CC(C)(C(=O)NC1CCCC1)N(C1CCCCCC1)C3=O (configuration not stated)	none
O=C(c1cccc([N+](=O)[O-])c1)N1CCc2c(c3ccccc3n2CC2CC2)C1	none
CCN1CCN(C(=O)Cn2c(=O)oc3cc(S(=O)(=O)N4CC(C)CC(C)C4)ccc32)CC1 (configuration not stated)	none
CCOc1ccc(CN2C(=O)c3ccc(-c4ccco4)n3CC2(C)C(=O)NC2CCCCC2C)cc1 (configuration not stated)	none
Cn1nc(N2CCC(NC(=O)c3ncccn3)CC2)ccc1=O	none
Nc1nc(-n2cc(C(=O)O)c(=O)c3cc(F)c(N4CC(O)C4)c(Cl)c32)c(F)cc1F	Methyltransferases active
CC1(C(=O)NC2CCCCC2)Cn2c(ccc2-c2ccco2)C(=O)N1Cc1cccc(F)c1 (configuration not stated)	none
CCN1CCN(CCCNC(=O)c2cc3n(n2)CC(C)(C(=O)NCc2ccc(F)cc2)N(C)C3=O)CC1 (configuration not stated)	none
O=S(=O)(c1ccccc1)c1nnn2c1nc(NC1CCN(Cc3ccccc3)CC1)c1ccccc12	none
COc1ccc2c(c1)CC(NS(=O)(=O)c1ccc(Cl)cc1)CO2 (configuration not stated)	none
CN1C(=O)c2cc(C(=O)NCc3ccccn3)nn2CC1(C)C(=O)NC1CCCCCC1 (configuration not stated)	none
COc1c(/C=C/C(C)(C)O)ccc2c1C(=O)OCc1cc(C)cc(O)c1O2	none
CCOc1cc2ncc(C#N)c(Nc3ccc(OCc4ccccn4)c(Cl)c3)c2cc1NC(=O)/C=C/CN(C)C	none
CCCS(=O)(=O)Nc1ccc(F)c(C(=O)c2c[nH]c3ncc(-c4ccc(Cl)cc4)cc23)c1F	Methyltransferases active
CNC(=O)[C@@H]1C[C@H](n2cc(CNS(=O)(=O)c3cc(C)ccc3F)nn2)CN1	none
COC(=O)c1ccc([C@@H]2Nc3c(Cl)cccc3[C@@H]3C=CC[C@@H]32)cc1	none
CC1=CC(=O)C2(OC3OC(C)C(O)C(OC(=O)/C=C/c4ccccc4)C3O)C=COC(OC3OC(CO)C(O)C(O)C3O)C12 (configuration not stated)	Methyltransferases active
Cc1cc(O)c2c(c1)C(=O)c1cc(O)cc(O)c1C2=O	Methyltransferases active
CNCc1ccc(-c2cc(-c3nc(-c4ccc(S(=O)(=O)C(C)C)cc4)cnc3N)on2)cc1	none
CCc1cc2c(cc3n2CC(C)(C(=O)NC2CCCCC2)N(Cc2cccc(F)c2)C3=O)s1 (configuration not stated)	none
CC(C)=C1CC2C(CCC2(C)O)C(C)(O)CC1=O (configuration not stated)	Methyltransferases active
COc1cccc(CNC(=O)c2cc3n(n2)CC(C)(C(=O)NCc2ccc(F)cc2)N(C)C3=O)c1OC (configuration not stated)	none
COc1ccccc1CNC(=O)C1(C)Cn2nc(-c3ccccc3)cc2C(=O)N1c1ccc2c(c1)OCO2 (configuration not stated)	none
CC[C@H](C)NC(=O)c1sc(=S)n2c1[nH]c(=O)c1cc(Cl)ccc12	Methyltransferases active
COC(=O)c1cc2n(n1)CC(C)(C(=O)NC1CCCCC1)N(c1cccc(Cl)c1C)C2=O (configuration not stated)	none
COc1cccc(CCC(=O)N2CCCC(CN3CCCC3)CC2)c1 (configuration not stated)	none
CC(C)=CC/C=C(/C)[C@H]1CC[C@]2(C)[C@@H]1[C@H](O)CC1[C@@]3(C)CC[C@H](O)C(C)(C)[C@@H]3[C@@H](O[C@@H]3O[C@H](CO)[C@@H](O)[C@H](O)[C@H]3O[C@@H]3O[C@@H](C)[C@H](O)[C@@H](O)[C@H]3O)C[C@]12C (some centres not stated)	none
Cc1cc2c(cc3n2CC(C)(C(=O)NC2CCCCCC2)N(Cc2cccc(F)c2)C3=O)o1 (configuration not stated)	none

Screens as filed in PubChem.
